Source: PubChem BioAssay
G9a block = blocks human histone lysine methyltransferase G9a. Q96KQ7. G9a H3K9 monomethylation, AlphaScreen, 2 h. Potency, µM (series often up to 102 µM), most hits filed as inhibitors. 8.8% of 350,000 active. AID 504332; also: nearly all actives have a fitted effect of over 75% in size
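Enzyme 20 nM + cpd, 15 min RT; add b-H3K9 pep 500 nM / SAM 20 uM; 2 h RT; anti-H3K9me1 Ab 0.5 ug/mL + SA donor / anti-rabbit acceptor beads 20 ug/mL each, 10 min; AlphaScreen read.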
HP1b binding inh = blocks HP1-beta chromodomain binding to methylated histone tails; AlphaScreen HP1-beta / biotin-H3K9me3 peptide binding; P83916; 0.56% of 390,000 active; AID 540317; Potency, µM (doses to about 114 µM), actives largely listed as inhibitors; also: nearly all actives have a fitted effect of over 70% in size
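Compound inhibition of the preformed complex between 50 nM HP1-beta and 50 nM biotinylated H3K9me3 peptide was read by AlphaScreen. Buffer was PBS pH 7.4 with 0.01% Tween-20. Incubations ran 30 min at room temperature, with 10 ug/mL donor/acceptor beads.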
BAZ2B inh = inhibitors of human BAZ2B bromodomain; 4.4% of 360,000 active; AlphaScreen BAZ2B-H3K14Ac peptide displacement; Q9UIF8; Potency, µM (titrated, usually from 114 µM), most hits filed as inhibitors; also: nearly all actives have a fitted effect of over 60% in size
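In this displacement format the biotinylated H3(5-23) peptide acetylated at Lys14 serves as ligand at 50 nM, with BAZ2B at 50 nM in PBS pH 7.4 containing 0.01% Tween-20. Donor and acceptor beads are 10 ug/mL final.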
JMJD2A Tudor = inhibitors of human JMJD2A Tudor domain; AlphaScreen JMJD2A-Tudor / H3K4me3 peptide binding; O75164; AID 504339; Potency, µM (highest dose often 114 µM), usual class: inhibitors; 4.4% of 390,000 active; also: nearly all actives have a fitted effect of over 50% in size
Target sequence (O75164 whole entry, looked up, the tested form may be a part): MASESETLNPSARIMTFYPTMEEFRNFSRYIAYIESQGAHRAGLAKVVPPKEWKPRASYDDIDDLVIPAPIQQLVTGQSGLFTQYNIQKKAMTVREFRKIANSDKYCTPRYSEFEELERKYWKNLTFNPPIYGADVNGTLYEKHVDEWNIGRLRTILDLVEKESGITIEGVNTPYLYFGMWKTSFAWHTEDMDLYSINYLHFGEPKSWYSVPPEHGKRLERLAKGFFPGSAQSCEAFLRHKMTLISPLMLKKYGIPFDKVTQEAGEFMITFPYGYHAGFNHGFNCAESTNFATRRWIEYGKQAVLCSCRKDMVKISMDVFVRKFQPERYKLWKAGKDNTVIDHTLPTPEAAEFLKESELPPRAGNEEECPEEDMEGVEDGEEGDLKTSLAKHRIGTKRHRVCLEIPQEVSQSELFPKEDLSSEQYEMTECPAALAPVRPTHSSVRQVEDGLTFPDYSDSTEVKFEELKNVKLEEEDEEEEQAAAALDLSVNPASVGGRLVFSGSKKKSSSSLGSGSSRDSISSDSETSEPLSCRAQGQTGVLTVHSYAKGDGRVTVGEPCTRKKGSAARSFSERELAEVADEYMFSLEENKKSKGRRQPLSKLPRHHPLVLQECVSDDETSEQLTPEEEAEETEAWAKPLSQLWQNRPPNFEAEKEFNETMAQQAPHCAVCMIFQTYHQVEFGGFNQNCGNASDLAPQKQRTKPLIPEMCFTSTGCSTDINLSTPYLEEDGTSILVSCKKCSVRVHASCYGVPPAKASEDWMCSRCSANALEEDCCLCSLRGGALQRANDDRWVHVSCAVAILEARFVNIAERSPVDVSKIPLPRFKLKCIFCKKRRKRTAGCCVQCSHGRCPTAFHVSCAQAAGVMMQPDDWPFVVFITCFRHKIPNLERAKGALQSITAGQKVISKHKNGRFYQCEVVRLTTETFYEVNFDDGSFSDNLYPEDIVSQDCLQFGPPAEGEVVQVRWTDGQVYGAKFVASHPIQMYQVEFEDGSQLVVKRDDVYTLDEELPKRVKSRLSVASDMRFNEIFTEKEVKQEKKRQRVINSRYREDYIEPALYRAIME
L3MBTL1 inh = inhibitors of human L3MBTL1; Q9Y468; AlphaScreen L3MBTL1–H3K9me1 peptide binding; Potency, µM (doses to about 57.1 µM), usual class: inhibitors; 0.66% of 230,000 active; also: nearly all actives have a fitted effect of over 60% in size
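Displacement of a biotinylated histone H3(1-15) peptide monomethylated at Lys9 (75 nM) from L3MBTL1 (50 nM) was measured by AlphaScreen after a 30 min room-temperature compound incubation; cefsulodin titration served as intraplate control.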
Of the large screens only hits and unclear results are named; the others gave an inactive call. An excerpt weighted towards active compounds, which were near 11% of everything screened. Calls follow the shape of the dose curve; as a rule, active = well fitted inhibition curve with a large enough effect; inconclusive = small, poorly fitted or top-dose-only effect; inactive = no such curve, though single readings can be large or run the other way.

Cc1ccc(NC(=O)Cn2cnc3sc(C)c(S(=O)(=O)N4CCN(c5ncccn5)CC4)c3c2=O)cc1F	none (no result: L3MBTL1 inh)
CC(Sc1cccc[n+]1[O-])C(=O)Nc1ccc(Oc2ccccc2)cc1 (stereo not drawn)	G9a block 40µM
Cc1ccc(CN(C(=O)COc2cccc([N+](=O)[O-])c2)c2ccccn2)o1	BAZ2B inh inconclusive, JMJD2A Tudor inconclusive (no result: L3MBTL1 inh)
CCCCNC(=O)c1nn2c(C(F)(F)F)cc(-c3ccc(OC)cc3)nc2c1Br	JMJD2A Tudor 35.5µM
CC1Cc2ccccc2N1C(=O)CSc1nc2ccc(NC(=O)COc3ccccc3)cc2s1 (stereo not drawn)	none (no result: L3MBTL1 inh)
CCOc1ccc(C2c3c(oc4ccc(C)cc4c3=O)C(=O)N2CCCN(C)C)cc1 (stereo not drawn)	none (no result: L3MBTL1 inh)
C#CCOCCOCCOCCNc1nc(N2CCN(C(=O)CCCCCCCCCCNC(=O)[C@H](CCCCN)n3cc(CCO)nn3)CC2)nc(N2CCN(C(=O)CCCCCCCCCCNC(=O)[C@H](CCCN=C(N)N)n3cc(C[C@@H](C)CC)nn3)CC2)n1	HP1b binding inh inconclusive, BAZ2B inh 50µM, JMJD2A Tudor 45µM
COC(=O)c1sccc1NC(=S)N1C(C)CCCC1C (stereo not drawn)	G9a block 10µM (no result: L3MBTL1 inh)
COC(=O)c1sccc1NC(=S)N1CCCCC1C (stereo not drawn)	G9a block inconclusive (no result: L3MBTL1 inh)
C(=N\N1CCN(Cc2cccc3ccccc23)CC1)/c1cccs1	G9a block 50µM, HP1b binding inh inconclusive, BAZ2B inh 13µM, JMJD2A Tudor 40µM
COc1ccc(NC2CCCN(C(=O)c3cc(CC(C)C)nc(N)n3)C2)cc1 (stereo not drawn)	G9a block 45µM (no result: L3MBTL1 inh)
NS(=O)(=O)c1ccc(-c2ccc(C=O)o2)cc1	none
CC(C)CN(CC(C)C)c1nnc(NC(=O)Nc2cccc(C(F)(F)F)c2)s1	G9a block inconclusive (no result: L3MBTL1 inh)
NC(=S)N/N=C/c1ccc(C(F)(F)F)cc1	none
CC(C)CC(=O)Nc1cccc(-c2nc3ncccc3o2)c1	none (no result: L3MBTL1 inh)
O=C(CSc1nccn1Cc1ccc(F)cc1)NCc1ccco1	none (no result: L3MBTL1 inh)
O=C(CSc1nnc(-c2ccccc2)n1-c1ccc(Cl)cc1)NNC(=S)Nc1ccccc1	G9a block 10µM
Cc1cc(C)cc(NC(=S)NCc2ccc3[nH]c4c(c3c2)CCCC4)c1	G9a block inconclusive, HP1b binding inh inconclusive, BAZ2B inh 32µM, JMJD2A Tudor 50µM
CCOC(=O)c1ccccc1NC(=O)c1ccc2nc[nH]c2c1	none (no result: L3MBTL1 inh)
CCC(=O)NC(=S)Nc1cccc(NC(=O)c2ccccc2Cl)c1	G9a block 17.8µM
COCCCNCCCOc1ccc(Cl)cc1Br	G9a block inconclusive, HP1b binding inh inconclusive, BAZ2B inh inconclusive, JMJD2A Tudor 0.891µM
CN(C)c1ccc(/C=C/c2ccc3c4ccccc4ccc3[n+]2-c2ccccc2)cc1	G9a block 16µM, HP1b binding inh 11µM, BAZ2B inh 7.9µM, JMJD2A Tudor 8.9µM, L3MBTL1 inh inconclusive
Cc1ccc(C2(C)NC(=O)N(CC(=O)NCCC3=CCCCC3)C2=O)cc1 (stereo not drawn)	G9a block inconclusive (no result: L3MBTL1 inh)
Cc1nnc2sc(SCC(=O)Nc3cccc(Cl)c3)nn2c1=O	BAZ2B inh 39.8µM, JMJD2A Tudor inconclusive (no result: L3MBTL1 inh)
COc1ccc(NC2CCCN(C(=O)CCOc3ccccc3)C2)cc1 (stereo not drawn)	BAZ2B inh 25µM, JMJD2A Tudor inconclusive (no result: G9a block, L3MBTL1 inh)
COc1ncc2nc(-c3cn(C)c4ccccc34)c(=O)n(CCc3ccccc3)c2n1	none (no result: HP1b binding inh, BAZ2B inh, JMJD2A Tudor, L3MBTL1 inh)
Cc1[nH]c2c(Cl)cccc2c1CCNC(=O)C1CCCCC1C(=O)OCC(F)(F)F (stereo not drawn)	G9a block 71µM
CC(C)n1nc(C(=O)NNC(=O)c2ccncc2)c2ccccc2c1=O	G9a block inconclusive, BAZ2B inh inconclusive
O=C(Nc1cccc(Cl)c1)c1cc(N=Nc2ccc([N+](=O)[O-])cc2Cl)ccc1O	G9a block 2.8µM, HP1b binding inh inconclusive, BAZ2B inh 2.8µM, JMJD2A Tudor 4.5µM, L3MBTL1 inh inconclusive
O=C(CNC(=O)c1ccccc1Cl)N/N=C/c1ccc2c(c1)OCO2	none (no result: L3MBTL1 inh)
CCN(CC)CCCOc1ccc(C)cc1Br	G9a block 20µM, HP1b binding inh inconclusive, BAZ2B inh 79.4µM, JMJD2A Tudor 14.1µM (no result: L3MBTL1 inh)
COc1cc(OC)c(Nc2cc(C)nc3ncnn23)cc1Cl	G9a block 11µM (no result: L3MBTL1 inh)
Cc1cc2cc(CN(Cc3ccc4c(c3)OCO4)Cc3nnnn3C3CCCC3)c(=O)[nH]c2cc1C	none (no result: BAZ2B inh)
Cc1ccc(S(=O)(=O)Cc2cc(F)c([N+](=O)[O-])cc2[N+](=O)[O-])cc1	G9a block 50µM, BAZ2B inh 56µM (no result: L3MBTL1 inh)
COc1ccc(S(=O)(=O)N(C)CC(=O)N2CCN(c3ccccc3)CC2)cc1	none (no result: L3MBTL1 inh)
CC(=O)Oc1ccc(C(=O)[C@H]2[C@H]3C(=O)N(c4ccc(C)cc4)C(=O)[C@H]3[C@@H]3C=CC=NN32)cc1	G9a block 3.55µM, JMJD2A Tudor inconclusive
COc1ccc(Cn2c(C(=O)O)c(CNCc3ccco3)c3ccc(OC)cc32)cc1	BAZ2B inh inconclusive (no result: L3MBTL1 inh)
Cc1ccccc1C(=O)NNC(=S)NC(=O)c1ccc(Cl)cc1Cl	G9a block inconclusive (no result: L3MBTL1 inh)
O=C(COc1ccc(F)cc1)Nc1cc(Cl)ccc1-n1cncn1	G9a block 56µM
Cc1cccc(-c2cc3nc4c(c(NCc5ccco5)n3n2)CCCC4)c1	JMJD2A Tudor 79µM
COc1ccc(C(c2nnnn2C2CCCCC2)N2CCN(c3ccc(OC)cc3)CC2)cc1 (stereo not drawn)	G9a block inconclusive, HP1b binding inh inconclusive, BAZ2B inh 40µM, JMJD2A Tudor inconclusive (no result: L3MBTL1 inh)
CCN1CCN(CCOc2ccc(Br)cc2C)CC1	G9a block 7.94µM, HP1b binding inh inconclusive, BAZ2B inh 22.4µM, JMJD2A Tudor 17.8µM
Cc1cc(/C([O-])=C(/C(=S)Nc2ccc(F)cc2)[n+]2ccccc2)c(C)n1-c1ccc(F)cc1	G9a block inconclusive, BAZ2B inh 44.7µM, JMJD2A Tudor 50.1µM (no result: HP1b binding inh)
O=C(CNC(=O)[C@@H]1Cc2ccccc2CN1)Nc1ccc2c(c1)OCCO2	G9a block 40µM, BAZ2B inh inconclusive (no result: L3MBTL1 inh)
Cc1cccc(NC(=O)C2CCCN(S(=O)(=O)c3cnc[nH]3)C2)c1C (stereo not drawn)	none (no result: L3MBTL1 inh)
CCCCCOC(=O)C1[C@H]2C(=O)N(Cc3cccs3)C[C@]23C=C[C@H]1O3 (stereo partly drawn)	none
O=c1[nH]c(-c2ccccn2)nc2ccccc12	BAZ2B inh 45µM, JMJD2A Tudor 56µM, L3MBTL1 inh inconclusive
Cc1nc2c(C#N)c[nH]n2c(=O)c1CCO	BAZ2B inh inconclusive (no result: L3MBTL1 inh)
COCc1cc(C)nc2sc(C(=O)Nc3ccccc3O)c(N)c12	none (no result: L3MBTL1 inh)
Nc1nnnn1/N=C/c1cc(Cl)cc(Cl)c1O	JMJD2A Tudor 40µM (no result: G9a block)
Cc1nn2c(C)c(C(=O)N3CCN(c4ccccc4F)CC3)cnc2c1-c1ccc(F)cc1	none (no result: L3MBTL1 inh)
CCOC(=O)C1CCCN(C(=O)c2cc(S(=O)(=O)Nc3ccccc3OC)ccc2C)C1 (stereo not drawn)	none
O=C(O)c1ccc(Nc2cc(Cl)c3nonc3c2[N+](=O)[O-])cc1	G9a block 35µM
O=C(N=Nc1c(O)[nH]c2ccccc12)c1cccc(S(=O)(=O)Nc2ccccc2Cl)c1	BAZ2B inh inconclusive, JMJD2A Tudor 28.2µM
CN(CC(=O)Nc1cccc(F)c1)CC(=O)N1CCc2ccccc21	G9a block inconclusive
Cc1ccc(Cn2ccn(CC(=O)Nc3ccccc3C(F)(F)F)c(=O)c2=O)cc1	none (no result: L3MBTL1 inh)
